The supplement of paper PMC6555819

Tests used:
Test in all cases: PBM binding z-score (relative to random genomic background probes); higher = stronger binding; sequences stand for … in GC…GCGATTGACAGCGTAGAATGAAGG
[1] = test system: PPARg:RXRa DBDmut IVT, anti-RXR (DBD mutation: RXRa K156A/R161A, NR concentration 270 nM, RXRa partner concentration 90 nM)
How it was run: (§1)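 Binding z-scores take random background probes as their reference. They come from custom Agilent 4×180K protein-binding microarrays incubated 1 h with ligand-free nuclear receptor dimers, with antibodies against each partner (one per run) detecting binding. Scanned fluorescence was regression-normalized.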

[2] = test system: PPARg:RXRa IVT, anti-PPARg (NR concentration 270 nM, RXRa partner concentration 90 nM)
How it was run: as §1

[3] = test system: PPARg DBDmut:RXRa IVT, anti-PPARg (DBD mutation: PPARg1 K132A/R137A, NR concentration 270 nM, RXRa partner concentration 90 nM)
How it was run: as §1

[4] = test system: PPARg DBDmut IVT, anti-PPARg (DBD mutation: PPARg1 K132A/R137A, NR concentration 270 nM)
How it was run: as §1

[5] = test system: PPARg homodimer (NR concentration 180 nM)
How it was run: as §1

[6] = test system: PXR:RXRa (NR concentration 270 nM, RXRa partner concentration 90 nM)
How it was run: as §1

[7] = test system: PXR homodimer (NR concentration 270 nM)
How it was run: as §1

[8] = test system: RARa:RXR (NR concentration 270 nM, RXRa partner concentration 90 nM)
How it was run: as §1

[9] = test system: RARa homodimer (NR concentration 270 nM)
How it was run: as §1

[10] = test system: RARb:RXRa (NR concentration 270 nM, RXRa partner concentration 90 nM)
How it was run: as §1

Sequence	PBM binding z-score [1]	PBM binding z-score [2]	PBM binding z-score [3]	PBM binding z-score [4]	PBM binding z-score [5]	PBM binding z-score [6]	PBM binding z-score [7]	PBM binding z-score [8]	PBM binding z-score [9]	PBM binding z-score [10]
TAGCCTAGGTCTTTGGGCCAGTATAGTACGCATC	-0.223	0.546	-1.01	-0.496	-0.656	-0.782	-0.961	-0.806	-0.737	-0.161
CAAACTAGGTCATGAAAGGTCAAAGTCGAATGAC	8.27	8.84	5.43	7.62	9.18	7.23	2.71	7.33	4.32	5.36
TAGCCTAGGTCATTCACGGGCCAGTATAGAAAGC	1.89	2.6	1.17	0.147	2.35	2.01	-0.0937	2.84	0.0278	3.69
TATACAGGGTCAAAGGCCACAGTACGAATGTCGA	2.84	5.48	3.56	1.95	3.1	4.85	0.619	7.09	1.53	4.45
ATATGTCGGTTAAGGGTCATTCAGGTTGGTTCGC	2.75	4.81	2.12	1.06	3.13	5.03	2.46	4.78	2.84	3.31
AGCTCTAGGTAAGACTCAGTTCAGTGAAGAACGC	2.37	0.56	-0.869	0.622	-0.0493	0.744	0.904	-0.0214	-0.00994	-0.0595
CGACCTAGGTCAGAACAGGACAGTGAAGGATGAT	2.58	2.09	-0.486	-0.795	1.04	1.42	-0.195	0.948	0.342	3.33
CCTACTGGGCCAATGGTCATTGATTCCAATGCTC	3.79	4.11	0.147	-0.523	-0.104	-0.581	-0.689	-0.388	-0.588	0.311
GCGCCTGGGGCATCAGCAGGTTACCATAACTTAA	-0.452	-0.359	-1.03	-1.67	-0.0775	0.0887	-0.879	0.514	-1.02	0.937
CCATACGGGTCACTGACAGGTTATAGCATTTGGA	2.31	3.21	0.442	0.0659	2.58	3.55	0.194	4.58	1.68	3.81
ATCGAAAGGTCGACGGGGTGAGTATACACCGTTT	0.683	2.19	1.15	0.814	2.18	3.64	1.33	4.46	0.456	3.98
GCTCGGAGGACAAGGTCAGAGTTTTGTCCGTAGA	0.207	0.996	-0.873	-1.18	0.43	1.95	0.373	2.23	-0.47	3.46
CGACCTAGGTCAAGGACAGTGAATCTCCGCACGC	4.04	3.83	0.362	-0.346	2.36	1.6	-0.248	2.45	0.805	4.13
TCTAGCAGGCCAGAAGGTCACTCAAGAGGTACGG	1.1	0.932	-0.221	-1.25	2.43	2.79	-0.00251	3.63	-0.201	3.28
CAAACTAGGTCCCAGAGGTCAAAGTCCGTGCGTA	4.19	4.68	1.03	0.477	2.64	5.55	2.66	5.68	1.33	3.8
TCTAGTTGGTCACGAAGGTCACACACGACGGGTA	2.83	4.36	1.5	1.16	3.64	3.95	1.05	4.14	2	4.01
CGAACTAGCTCAGAACAGGACAGTGAAGGATGAT	-0.0249	-0.714	-0.195	0.0741	-0.71	-0.669	0.0442	-0.393	0.354	-0.236
CAGCCTAGGTCAGGGCCAGTACAGGAGGAACGTT	1.35	1.58	-0.899	-1.34	0.93	0.659	-0.209	1.03	-0.614	3.42
CCTTACGGGTCAAGGTTATAGTACGGGTGGTACG	1.4	3.68	0.554	-0.326	2.79	3.75	0.673	4.68	1.47	4.18
AGTCAAGGTTCACTAGGTAACGTAAGATTCAGCT	2.7	4.17	0.684	1.3	1.04	1.83	0.833	1.9	-0.0473	2.75
ACTAGCAGGCCAAGTTTAGGTCACTCAAACAAAG	0.729	1.54	-0.154	-0.113	0.824	0.86	0.177	1.7	-0.431	2.33
TCATATAGGTAATTCAGGTGAAAGTCGGCATCTA	4.31	3.55	1.64	1.6	1.41	0.703	0.443	1.34	1.6	0.546
AATGCAGGGTCATCGTAGGCCAGAGTACGCACAG	2.83	4.24	1.78	1.66	2.03	4.81	0.279	4.75	0.252	4.37
CCTTCTGGGCCATCAGGTCATTGATATCAACGTT	4.77	5.03	0.4	0.236	1.37	1.64	0.618	2.31	0.159	2.28
